According to PubChem BioAssay (NCI):
Compounds without any hit were thinned out: in the full panel of roughly 79,000, 15% have a hit. The source made the active and inactive calls. Rule as the data show it: active = growth inhibition above about 70%; inactive = the rest.

How the values were obtained:
[1] = NCI Yeast Anticancer Drug Screen. Data for the rad50EPP+ strain (AID 151);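 also: 0% = growth of vehicle-treated control cultures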; settings: S. cerevisiae rad50 mutant strain, active compounds read high
In short: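 Genetically defined yeast (rad50EPP+, DNA damage repair alteration) is grown with compound, and inhibition of growth is expressed relative to vehicle-treated controls.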

[2] = NCI Yeast Anticancer Drug Screen. Data for the mgt1 strain (AID 153); settings: S. cerevisiae mgt1 mutant growth inhibition, active compounds read high
In short: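 In the mgt1 strain, test compounds were added and growth inhibition was determined relative to vehicle-treated controls.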

[3] = NCI Yeast Anticancer Drug Screen. Data for the rad50 strain (AID 155);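 also: 0% = growth of vehicle-only cultures of the same strain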; settings: S. cerevisiae rad50 strain growth inhibition, active compounds read high
In short: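 DNA repair mutant yeast, compound exposure, growth read-out; inhibition is taken relative to vehicle.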

[4] = NCI Yeast Anticancer Drug Screen. Data for the mec2-1 strain (AID 157); settings: S. cerevisiae mec2-1 strain, active compounds read high
In short: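 Each compound was tested on mec2-1 yeast, a strain altered in DNA damage repair or cell cycle control. Growth inhibition is reported relative to vehicle.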

[5] = NCI Yeast Anticancer Drug Screen. Data for the rad14 strain (AID 159);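 also: 0% = growth of vehicle-treated control cultures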; settings: S. cerevisiae rad14 strain growth inhibition, active compounds read high
In short: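 DNA repair-defective yeast, compound-exposed; % growth inhibition derived by comparison with vehicle-treated controls.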

[6] = NCI Yeast Anticancer Drug Screen. Data for the sgs1 mgt1 strain (AID 161);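 also: 0% = growth of cultures given vehicle only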; settings: S. cerevisiae sgs1 mgt1 strain, active compounds read high
In short: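 Genetically altered yeast, compound exposure, growth inhibition relative to vehicle.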

[7] = NCI Yeast Anticancer Drug Screen. Data for the CLN2oe strain (AID 163);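 also: 0% = growth of vehicle-only control cultures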; settings: S. cerevisiae CLN2oe strain, active compounds read high
In short: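 First, the altered yeast strain was treated with each compound; second, its growth was measured; finally, inhibition was derived by comparison with vehicle controls.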

[8] = NCI Yeast Anticancer Drug Screen. Data for the cln2 rad14 strain (AID 165);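 also: 0% = growth equal to vehicle treated cultures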; settings: S. cerevisiae cln2 rad14 strain, active compounds read high
In short: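 Test compounds were added to cln2 rad14 yeast cultures; inhibition of growth was then determined by comparison with vehicle treatment.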

[9] = NCI Yeast Anticancer Drug Screen. Data for the bub3 strain (AID 167); settings: S. cerevisiae bub3 mutant strain, active compounds read high
In short: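 In this screen, a yeast mutant lacking normal mitotic checkpoint function is challenged with compound. Relative growth versus vehicle gives the inhibition value.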

[10] = NCI Yeast Anticancer Drug Screen. Data for the wt2 strain (AID 169);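 also: 0% = growth of vehicle-treated yeast cultures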; settings: S. cerevisiae wt2 strain growth inhibition, active compounds read high
In short: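 The panel's yeast strains carry defined changes in DNA repair or cell cycle genes. Each strain is grown with compound, and growth loss is scored relative to vehicle.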

[11] = NCI Yeast Anticancer Drug Screen. Data for the mlh1 strain (AID 171);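 also: 0% = growth of vehicle-treated control cultures of the same strain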; settings: S. cerevisiae mlh1 strain growth inhibition, active compounds read high
In short: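 Inhibition values reflect reduced yeast growth in the presence of compound, referenced to vehicle controls, using a strain chosen for its alteration in DNA repair or cell cycle control.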

[12] = NCI Yeast Anticancer Drug Screen. Data for the sgs1 strain (AID 173);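 also: 0% = growth of vehicle-only control cultures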; settings: S. cerevisiae sgs1 mutant, active compounds read high
In short: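 Vehicle-treated cultures served as reference for growth inhibition of a yeast strain altered in DNA damage repair or cell cycle control after compound exposure.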

[13] = NCI Yeast Anticancer Drug Screen. Data for the mlh1 rad18 strain (AID 175); settings: S. cerevisiae mlh1 rad18 strain growth inhibition, active compounds read high
In short: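 Inhibition values reflect reduced growth of mutant yeast versus vehicle-treated controls following compound exposure; the mutations affect DNA damage repair.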

[14] = NCI Yeast Anticancer Drug Screen. Data for the rad18 strain (AID 177); settings: S. cerevisiae rad18 mutant growth inhibition, active compounds read high
In short: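 Steps: expose repair-mutant yeast to compound; measure growth; express as inhibition relative to vehicle control.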

[15] = at 5.0 µM (retest, dose inferred, filed as 0.5)
[16] = at 50.0 µM (retest, dose inferred, filed as 5.0)

Measured: growth inhibition

CCOC(=O)C1C2c3ccccc3C(c3ccccc32)C1C(=O)OCC (configuration not stated)
inactive: [1]; at 1.2 µM -1% | [1]; at 3.7 µM -2% | [1]; at 11.0 µM 2% | [1]; at 33.0 µM -2% | [1]; at 100.0 µM 1% | [2]; at 1.2 µM -1% | [2]; at 3.7 µM 1% | [2]; at 11.0 µM 4% | [2]; at 33.0 µM 7% | [3]; at 1.2 µM 3% | [3]; at 3.7 µM 3% | [3]; [15] 13% | [3]; at 11.0 µM 8% | [3]; at 33.0 µM 15% | [3]; at 50.0 µM 17.3% | [4]; at 1.2 µM -1% | [4]; at 3.7 µM 1% | [4]; [15] -8% | [4]; at 11.0 µM 3% | [4]; at 33.0 µM 6% | [4]; [16] 1% | [5]; at 1.2 µM 5% | [5]; at 3.7 µM 7% | [5]; at 11.0 µM 12% | [5]; at 33.0 µM 16% | [6]; [15] 2% | [7]; at 1.2 µM 7% | [7]; at 3.7 µM 7% | [7]; at 11.0 µM 19% | [7]; at 33.0 µM 30% | [8]; [15] -4% | [8]; [16] 28% | [8]; at 50.0 µM 56.7% | [9]; at 1.2 µM 0% | [9]; at 3.7 µM 8% | [9]; [15] 18% | [9]; at 11.0 µM 11% | [9]; at 33.0 µM 17% | [9]; [16] 60% | [9]; at 50.0 µM 49% | [10]; at 1.2 µM -12% | [10]; at 3.7 µM -11% | [10]; at 11.0 µM 7% | [10]; at 33.0 µM 6% | [11]; at 1.2 µM -1% | [11]; at 3.7 µM 6% | [11]; at 11.0 µM 7% | [11]; at 33.0 µM 16% | [12]; at 1.2 µM -9% | [12]; at 3.7 µM -19% | [12]; at 11.0 µM 12% | [12]; at 33.0 µM 19% | [13]; [15] 16% | [13]; at 50.0 µM 53.1% | [14]; at 1.2 µM 1% | [14]; at 3.7 µM 8% | [14]; at 11.0 µM 9% | [14]; at 33.0 µM 11%
active: [2]; at 100.0 µM 93% | [3]; [16] 77% | [3]; at 100.0 µM 91% | [4]; at 50.0 µM 74.7% | [4]; at 100.0 µM 89% | [5]; at 100.0 µM 90% | [6]; [16] 89% | [6]; at 50.0 µM 80.2% | [7]; at 100.0 µM 93% | [9]; at 100.0 µM 76% | [10]; at 100.0 µM 95% | [11]; at 100.0 µM 86% | [12]; at 100.0 µM 97% | [13]; [16] 87% | [14]; at 100.0 µM 91%

OC1CCCC[CH]1[Hg][Cl] (configuration not stated)
active: [3]; [15] 99% | [3]; [16] 99% | [3]; at 50.0 µM 99.3% | [4]; [15] 100% | [4]; [16] 100% | [4]; at 50.0 µM 99.7% | [6]; [15] 100% | [6]; [16] 100% | [8]; [15] 99% | [8]; [16] 99% | [8]; at 50.0 µM 99.3% | [9]; [15] 100% | [9]; [16] 100% | [9]; at 50.0 µM 99.3%
inactive: [6]; at 50.0 µM 49.2%

CCN(CC)CC.CCOc1ccc(NC(=O)N=C=[N-])cc1.[CH-]1CCCCC1.[CH-]1CCCCC1.[CH-]1CCCCC1.[Cl-].[Sn+4]
active: [3]; [15] 99% | [3]; [16] 99% | [3]; at 50.0 µM 87.2% | [4]; [15] 100% | [4]; [16] 99% | [4]; at 50.0 µM 88.4% | [6]; [15] 99% | [6]; [16] 99% | [6]; at 50.0 µM 90.2% | [8]; [15] 99% | [8]; [16] 99% | [8]; at 50.0 µM 89.5% | [9]; [15] 99% | [9]; [16] 99% | [9]; at 50.0 µM 89.2% | [13]; [15] 99% | [13]; [16] 99%

CC(C)(Br)C(=O)C(Br)Br
active: [3]; [15] 97% | [3]; [16] 99% | [3]; at 50.0 µM 86.3% | [4]; [15] 100% | [4]; [16] 99% | [4]; at 50.0 µM 89% | [6]; [15] 98% | [6]; [16] 99% | [6]; at 50.0 µM 89.7% | [8]; [15] 95% | [8]; [16] 99% | [8]; at 50.0 µM 88.8% | [9]; [15] 100% | [9]; [16] 99% | [9]; at 50.0 µM 88.7% | [13]; [15] 98% | [13]; [16] 98%

CC(C)c1c(O)c(O)c2c(c1O)C(=O)C(O)=C1C(C)(C)CCC[C@@]12C
active: [3]; [16] 95% | [3]; at 50.0 µM 86.8% | [4]; [15] 72% | [4]; [16] 96% | [4]; at 50.0 µM 88.8% | [6]; [15] 79% | [6]; [16] 95% | [6]; at 50.0 µM 88.6% | [8]; [16] 96% | [8]; at 50.0 µM 85.8% | [9]; [15] 84% | [9]; [16] 95% | [9]; at 50.0 µM 84.9%
inactive: [3]; [15] 48% | [8]; [15] 64%
